High-throughput results (PubChem BioAssay)
A selection: hits, their analogues and other compounds. The true share with any hit is near 7.1%.
IL-1B inflam inh – qHTS for Inhibitors of Inflammasome Signaling: IL-1-beta AlphaLISA Primary Screen; activity change, % at 57.5 µM; AID 743279, 2014; 360,000 tested, 4.7% active; THP-1 LPS/ATP IL-1B secretion, AlphaLISA, 16 h; hits give low values; in the data active means activity change below about -50%; inconclusive means mostly about -30% to -49%; further: on the % scale 0 is the no-effect control and ±100 the full control effect
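Secreted IL-1B measured by AlphaLISA bead assay after 16 h compound exposure of THP-1 cells; compounds (final up to 57.5 uM) added 1 h before LPS (250 ng/mL) and ATP (1.25 mM) stimulation; lower signal means less secretion.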
ATXN2 expr inh – Primary qHTS for Inhibitors of ATXN expression | HEK-293 ATXN2-luciferase reporter, luminescence, 24 h | Potency, µM (titrated, usually from 57 µM), without a hit: top-dose activity change, negative = inhibition, actives largely listed as inhibitors | 360,000 tested, 0.72% active | AID 1745845, 2022; further: potency means the concentration at half of the fitted maximal effect; on the % scale 0 is the no-effect control and ±100 the full control effect; nearly all actives have a fitted effect of over 55% in size
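qHTS (up to 57 uM final) was run with 24 h compound exposure of reporter cells at 37 °C. Each well was multiplexed: SteadyGlo luminescence measured ATXN2-luciferase expression after a fluorogenic Gly-Phe-AFC viability readout (25 uM final).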
PINK1 expr mod – A Quantitative High throughput Screen to Identify Chemical Modulators of PINK1 Expression. PINK1 immunofluorescence, high-content cytometry, 24 h. Potency, µM (doses to about 76.6 µM), for the others: at the highest dose activation (PINK1 increase), actives largely listed as activators. 410,000 tested, 0.2% active. AID 624263, 2012; active means well fitted activation curve with a large enough effect; inconclusive means small, poorly fitted or top-dose-only effect; cell line not stated here; further: potency means the concentration at half of the fitted maximal effect; % of control where 0% means no effect; nearly all actives have a fitted effect of over 65% in size
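Cells are seeded, rested 12 hours, then given compound at five concentrations or DMSO for 24 hours. After fixation, blocking and antibody staining, PINK1 amount and mitochondrial localization are scored; CCCP serves as control.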
MCF10A rerep – A quantitative high throughput screen for small molecules that induce DNA re-replication in MCF 10a normal breast cells | MCF 10A DNA re-replication, Hoechst nuclear intensity, 48 h | Potency, µM (highest dose often 46.1 µM), for inactives: at the highest dose activity, positive = re-replication, usual class: activators | 350,000 tested, 2.9% active | AID 624296, 2012; further: potency means the concentration at half of the fitted maximal effect; % of control where 0% means no effect; nearly all actives have a fitted effect of over 50% in size
ATXN viability – Viability Counterscreen for Primary qHTS for Inhibitors of ATXN expression. AID 651635, 2014. 400,000 tested, 0.49% active. Potency, µM (top dose mostly 56.7 µM), most hits filed as cytotoxic. S2 cells (HEK-293 line with an ATXN2-luciferase reporter) viability, CellTiter-Fluor protease fluorescence, 24 h; further: potency means the concentration at half of the fitted maximal effect; nearly all actives have a fitted effect of over 40% in size
SW480 rerep – A quantitative high throughput screen for small molecules that induce DNA re-replication in SW480 colon adenocarcinoma cells | SW480 DNA re-replication, Hoechst DNA content imaging, 48 h | Potency, µM (titrated, usually from 46.1 µM), inactives show at the top dose re-replication activation, actives largely listed as activators | AID 624297, 2012 | 340,000 tested, 1.8% active; further: potency means the concentration at half of the fitted maximal effect; % of control where 0% means no effect; nearly all actives have a fitted effect of over 55% in size
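Treated cells incubate 48 hr (37 C, 5% CO2), are stained 40 min with Hoechst, and nuclear fluorescence is enumerated; a rise in nuclei with high DNA signal marks re-replication.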
Active calls of the source: *; i = inactive; ? = inconclusive; / = no result given; [ ] = dose if it differs, or a comment. Unless noted, the call rests on the fitted dose curve; in most records, active means well fitted curve in the direction sought with a large enough effect; inconclusive means small, poorly fitted or top-dose-only effect, or another doubt; inactive means no such curve, though single readings can be large; an effect the other way counts as inactive or inconclusive.

SMILES | IL-1B inflam inh | ATXN2 expr inh | PINK1 expr mod | MCF10A rerep | ATXN viability | SW480 rerep
Cc1cccc(-n2ncc3c(NCc4ccccc4)ncnc32)c1 | 23 | 12% | 12% | 6.5µM* | ? | 16µM*
N#C/C(=C\c1ccc(F)cc1)C(=O)Nc1ccccn1 | 58 | 5% | 2% | 5% | i | 4.1µM*
CCCCCCn1c(=O)n2n(c1=O)[C@@H]1CN(S(=O)(=O)c3ccc(C)cc3)C[C@]1(O)[C@@H](OC(=O)NCc1ccccc1)C2 | -71* | ? | ? | / | / | /
CCOC(=O)c1cc2c(=O)n3ccccc3nc2n(Cc2ccco2)c1=NC(=O)c1c(F)cccc1Cl | / | 2% | 1% | / | / | /
COC(=O)c1ccccc1NC(=S)NC(=O)COc1ccccc1Cl | 0 | -8% | 4% | 13% | i | 1%
c1ccc(-c2nc(NCCCn3ccnc3)c3oc4ccccc4c3n2)cc1 | -79* | ? | -9%[38.3 µM] | ? | ? | ?
CCc1ccc(-n2c(=O)c3ccc(C(=O)NCCc4ccccc4)cc3n(Cc3ccccc3C#N)c2=O)cc1 | / | 2% | 0% | / | i | /
CCOC(=O)c1nnc(-c2ccccc2)nc1Sc1c(Cl)cccc1Cl | -116* | ? | -2% | 15µM* | ? | ?
COc1ccc(NC(=O)CC2C(=O)N(C)C(=S)N2CCc2ccc(F)cc2)cc1 (centres undefined) | -64* | -37% | ? | 8% | i | -2%
O=C(COc1ccccc1Cl)Nc1ccc(NC(=O)c2ccco2)cc1 | -59* | -13% | 14% | 1% | ? | -3%
COc1cccc2c(N/N=C/c3ccccc3)cc(C)nc12 | 8 | -35% | 4% | 4% | i | -14%
O=C(c1cccc(F)c1F)N1CCOc2ccc(CN3CCC(Oc4cccnc4)CC3)cc2C1 | / | / | -1% | / | i | /
O=C(CC(NC(=O)c1ccccc1)c1ccccc1)OCc1nc(-c2cccc(Cl)c2)no1 (centres undefined) | / | / | -1% | / | / | /
Cc1ccccc1-c1nnn(CC(=O)NC(=O)NC2CCCC2)n1 | -54* | -12% | 4% | -5% | i | 3%
CC1CCC(C(=O)N(c2cc(C#CC(C)(C)C)sc2C(=O)O)C2CCC(O)CC2)CC1 (centres undefined) | / | 14% | / | / | / | /
N=c1c(C(=O)NC2CCCC2)cc2c(=O)n3ccccc3nc2n1Cc1ccccc1 | 0 | / | 2% | ? | / | ?
CCOC(=O)c1c(-c2ccc(OC)c(OC)c2)csc1NC(=O)C1CCCO1 (centres undefined) | -67* | -31% | 3% | -10% | i | 0%
NC(Cc1ccc(C(F)(F)F)cc1)c1csc(Nc2cc(Oc3ccccc3)ncn2)n1 (centres undefined) | -89* | ? | -1% | / | ? | /
c1ccc(CNc2nc(NCC3CC3)nc3cc(-c4ccccc4)sc23)cc1 | -116* | ? | -1% | / | ? | /
CCCCN1C(=O)C2Cc3c([nH]c4ccccc34)CN2C1=S (centres undefined) | -88* | -6% | 5% | ? | / | -2%
COCCCNC(=O)CN1C(=O)/C(=C\c2ccc(C)cc2)Sc2ccccc21 | 0 | -4% | 9% | 15% | i | 5%
O=c1c2ccccc2nc(/C=C/c2ccc(O)cc2)n1CCc1ccccc1 | -27 | ? | 11% | 23µM* | / | ?
Cc1ccc(C(=O)NNC(=O)COc2ccc(Cl)cc2C)o1 | -54* | 12% | -1% | -2% | i | 2%
COc1ccc(CNC(=O)c2ccc3c(c2)N(Cc2cc(C)ccc2C)C(=O)CS3)cc1 | / | 5% | 4% | / | i | /
Nc1nonc1-n1nnc(C(=O)N/N=C/c2ccccn2)c1-c1ccccc1 | -3 | -8% | 1% | 15% | i | 94%
O=C(N/N=C/c1cc(Br)ccc1O)C(=O)Nc1ccccc1OC(F)(F)C(F)F | 156 | 3.2µM* | 3%[38.3 µM] | ? | i | ?
